# Measured values as given in PubChem BioAssay (Tox21).
# Inconclusive results are not listed. A call without a number means that no potency is given here. Some compounds were tested as several samples or in several runs, with calls that do not always agree. Values without a mark were called inactive. Calls of active or inactive are those of the source. Unless noted, the call rests on the fitted dose curve; in most records, active means well fitted curve in the direction sought with a large enough effect in the repeat runs; inconclusive means weak or mixed curves; inactive means no such curve, though single readings can be large; an effect the other way counts as inactive or inconclusive.
# Legend:
# [1] = qHTS assay to identify aromatase inhibitors - cell viability counter screen (AID 743084);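 further: cells stimulated with testosterone during compound exposure; nearly all actives have a fitted effect of over 55% in size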; further: potency means the concentration at half of the fitted maximal effect
# [2] = molecular target: Aryl hydrocarbon receptor (Homo sapiens) (UniProt P35869); experiment: qHTS assay to identify small molecule that activate the aryl hydrocarbon receptor (AhR) signaling pathway (AID 743085);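 further: HG2L7.5c1 human HepG2 liver cells with stably integrated DRE-driven firefly reporter; series mostly up to about 70 µM; nearly all actives have a fitted effect of over 15% in size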
# Chain of Aryl hydrocarbon receptor (Homo sapiens) (P35869 whole entry, looked up): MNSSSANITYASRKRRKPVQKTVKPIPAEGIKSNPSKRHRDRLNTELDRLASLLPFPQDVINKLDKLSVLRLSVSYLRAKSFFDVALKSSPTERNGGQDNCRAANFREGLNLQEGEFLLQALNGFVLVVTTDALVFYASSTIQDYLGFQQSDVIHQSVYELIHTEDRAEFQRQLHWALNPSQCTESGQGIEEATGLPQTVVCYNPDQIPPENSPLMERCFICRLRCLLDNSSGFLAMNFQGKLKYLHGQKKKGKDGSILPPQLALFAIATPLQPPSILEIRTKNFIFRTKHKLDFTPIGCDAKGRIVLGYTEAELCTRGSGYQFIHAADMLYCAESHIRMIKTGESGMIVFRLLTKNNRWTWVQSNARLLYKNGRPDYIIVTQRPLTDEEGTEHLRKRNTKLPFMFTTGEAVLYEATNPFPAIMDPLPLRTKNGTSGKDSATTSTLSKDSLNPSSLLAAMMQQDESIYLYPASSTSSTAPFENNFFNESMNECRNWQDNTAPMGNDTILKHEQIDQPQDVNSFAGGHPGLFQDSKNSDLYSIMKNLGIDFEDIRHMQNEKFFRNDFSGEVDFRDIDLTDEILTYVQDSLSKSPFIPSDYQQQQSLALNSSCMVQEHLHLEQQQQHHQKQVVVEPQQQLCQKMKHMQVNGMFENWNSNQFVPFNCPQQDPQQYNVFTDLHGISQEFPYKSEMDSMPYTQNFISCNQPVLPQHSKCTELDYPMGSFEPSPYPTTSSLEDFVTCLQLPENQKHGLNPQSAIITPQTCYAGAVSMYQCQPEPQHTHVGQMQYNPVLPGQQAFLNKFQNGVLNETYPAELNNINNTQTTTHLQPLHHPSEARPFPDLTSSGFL
# Outline: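 Steps: seed HepG2-AhR-luc cells; allow 5 h at 37C; pin-transfer test compound or vehicle; incubate 24 h at 37C; add viability dye (30 min, 37C) and read fluorescence; add luciferase substrate (30 min, RT) and read luminescence.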
# [3] = qHTS assay to identify small molecule that activate the aryl hydrocarbon receptor (AhR) signaling pathway - cell viability counter screen (AID 743086); further: nearly all actives have a fitted effect of over 45% in size; further: potency means the concentration at half of the fitted maximal effect;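 on viability change, negative = cytotoxic: HepG2 liver cells carrying the AhR DRE luciferase reporter; series mostly up to about 70 µM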
# Outline: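 Cytotoxicity counter screen: CellTiter-Fluor signal (30 min, 37 C) in 4000 HepG2 cells/well carrying the DRE-luciferase reporter, following 24 h compound exposure at 37 C.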
# [4] = molecular target: Peroxisome proliferator-activated receptor gamma (Homo sapiens) (UniProt P37231); experiment: qHTS assay to identify small molecule agonists of the peroxisome proliferator-activated receptor gamma (PPARg) signaling pathway (AID 743094; active means well fitted activation curve with a large enough effect in the signal ratio in the repeat runs, not every such curve was filed as active; the % refers to the signal ratio)
# Chain of Peroxisome proliferator-activated receptor gamma (Homo sapiens) (P37231 whole entry, looked up): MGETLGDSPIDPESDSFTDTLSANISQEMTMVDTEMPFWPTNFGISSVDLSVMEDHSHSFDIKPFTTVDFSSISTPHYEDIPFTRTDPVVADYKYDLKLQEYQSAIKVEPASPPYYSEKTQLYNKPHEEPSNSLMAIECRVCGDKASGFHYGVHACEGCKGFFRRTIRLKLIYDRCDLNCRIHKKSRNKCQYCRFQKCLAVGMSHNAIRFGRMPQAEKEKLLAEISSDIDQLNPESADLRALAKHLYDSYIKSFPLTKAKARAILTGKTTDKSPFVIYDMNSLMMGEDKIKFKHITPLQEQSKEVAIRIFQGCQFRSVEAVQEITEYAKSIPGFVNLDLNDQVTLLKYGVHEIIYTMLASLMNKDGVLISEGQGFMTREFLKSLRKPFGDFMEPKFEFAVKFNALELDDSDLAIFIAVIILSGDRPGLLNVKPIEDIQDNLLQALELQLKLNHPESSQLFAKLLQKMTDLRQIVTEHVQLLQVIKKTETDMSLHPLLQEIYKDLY
# Outline: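 HEK293H PPARg-bla cells, 5 h settle at 37C/5% CO2; compound (DMSO) 17 h, 37C; B/G FRET substrate 1 h RT; fluorescence intensity read-out. qHTS format.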
# [5] = molecular target: Peroxisome proliferator-activated receptor gamma (Homo sapiens) (UniProt P37231); experiment: qHTS assay to identify small molecule antagonists of the peroxisome proliferator-activated receptor gamma (PPARg) signaling pathway (AID 743191; calls by dose curve; further: series mostly up to about 63 µM; nearly all actives have a fitted effect of over 30% in size)
# Outline: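 Beta-lactamase reporter under UAS control in HEK293H PPARg-bla cells; compound treatment 17 h at 37C. Read-out: fluorescence intensity after 1 h room-temperature incubation with LiveBLAzer B/G FRET substrate.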
# [6] = qHTS assay to identify small molecule antagonists of the peroxisome proliferator-activated receptor gamma (PPARg) signaling pathway - cell viability counter screen (AID 743194); further: nearly all actives have a fitted effect of over 55% in size
# Outline: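 Viability was measured as CellTiter-Glo luminescence in GeneBLAzer PPARg UAS-bla HEK293H cells. These cells had been exposed 17 h at 37 C to compounds together with rosiglitazone at 50 nM final, with the beta-lactamase readout taken in the same wells.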
# [7] = qHTS assay for small molecule agonists of the antioxidant response element (ARE) signaling pathway (AID 743202; active means well fitted activation curve with a large enough effect in the signal ratio in the repeat runs, not every such curve was filed as active; the % refers to the signal ratio)
# Outline: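 Beta-lactamase reporter activity, read as fluorescence intensity, reflects ARE/Nrf2 pathway induction in HepG2 cells after 16 h compound exposure at 37 C; substrate loading was 2 h at room temperature.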
# [8] = qHTS assay for small molecule agonists of the antioxidant response element (ARE) signaling pathway - cell viability counter screen (AID 743203; calls by dose curve; further: nearly all actives have a fitted effect of over 55% in size)
# Outline: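 Luminescence read-out (CellTiter-Glo, 30 min at room temperature) measured cell viability in the same wells as the ARE beta-lactamase reporter. HepG2 ARE-bla cells were treated with compounds for 16 hrs at 37C/5% CO2.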
# [9] = qHTS assay for small molecule activators of the heat shock response signaling pathway - cell viability counter screen (AID 743209); further: nearly all actives have a fitted effect of over 50% in size
# Outline: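 HSE-bla HeLa; 1500 cells/well; overnight 37 C, 5% CO2; compound 5 h 37 C; LiveBLAzer B/G substrate 2.5 h RT; CellTiter-Glo 30 min RT; luminescence.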
# [10] = qHTS assay for small molecule activators of the heat shock response signaling pathway (AID 743210; active means well fitted activation curve with a large enough effect in the signal ratio in the repeat runs, with a control signal flat, not every such curve was filed as active; the % refers to the signal ratio;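 further: HeLa cells with beta-lactamase reporter driven by heat shock elements; series mostly up to about 63 µM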)
# Outline: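 Fluorescence from a cleaved B/G FRET substrate (2.5 h, room temp) reports HSE-driven beta-lactamase in HeLa cells treated 5 h at 37 C with DMSO-dissolved compounds.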
# [11] = qHTS assay to identify small molecule agonists of the peroxisome proliferator-activated receptor delta (PPARd) signaling pathway - cell viability counter screen (AID 743211); further: nearly all actives have a fitted effect of over 55% in size
# Outline: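 Viability of GeneBLAzer PPARd UAS-bla HEK293H cells was assessed after 17 h compound incubation at 37C, using CellTiter-Glo reagent added after the reporter read and luminescence recorded 30 min later.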
# [12] = molecular target: Peroxisome proliferator-activated receptor delta (Homo sapiens) (UniProt Q03181); experiment: qHTS assay to identify small molecule agonists of the peroxisome proliferator-activated receptor delta (PPARd) signaling pathway (AID 743212; calls by dose curve)
# Chain of Peroxisome proliferator-activated receptor delta (Homo sapiens) (Q03181 whole entry, looked up): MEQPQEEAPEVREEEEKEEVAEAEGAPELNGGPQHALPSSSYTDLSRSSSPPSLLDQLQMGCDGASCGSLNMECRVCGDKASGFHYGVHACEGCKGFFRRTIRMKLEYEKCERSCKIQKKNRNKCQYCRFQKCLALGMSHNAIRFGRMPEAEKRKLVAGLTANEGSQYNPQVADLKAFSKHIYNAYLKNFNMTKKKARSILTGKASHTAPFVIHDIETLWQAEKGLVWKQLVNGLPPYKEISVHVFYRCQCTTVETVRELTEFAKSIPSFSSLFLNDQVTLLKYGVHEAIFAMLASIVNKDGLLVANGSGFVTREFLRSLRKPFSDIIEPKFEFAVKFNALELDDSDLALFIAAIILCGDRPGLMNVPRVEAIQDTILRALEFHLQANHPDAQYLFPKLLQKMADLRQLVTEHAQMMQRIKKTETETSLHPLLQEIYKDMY
# Outline: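 Steps: seed PPARd-bla HEK293H cells; incubate 5 h, 37 C, 5% CO2; add compounds in DMSO; incubate, 37 C; add LiveBLAzer B/G FRET substrate; hold 2 h at room temperature; measure fluorescence.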
# [13] = qHTS assay to identify small molecule antagonists of the peroxisome proliferator-activated receptor delta (PPARd) signaling pathway - cell viability counter screen (AID 743213); further: nearly all actives have a fitted effect of over 50% in size
# Outline: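 Viability counter-screen, qHTS format: PPARd-bla HEK293H, L165041 300 nM final, 17 h compound exposure at 37 C, CellTiter-Glo luminescence after 30 min RT.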
# [14] = molecular target: Bile acid receptor (Homo sapiens) (UniProt Q96RI1); experiment: qHTS assay to identify small molecule antagonists of the farnesoid-X-receptor (FXR) signaling pathway (AID 743217; active means well fitted inhibition curve with a large enough effect in the signal ratio in the repeat runs, not every such curve was filed as active; the % refers to the signal ratio)
# Chain of Bile acid receptor (Homo sapiens) (Q96RI1 whole entry, looked up): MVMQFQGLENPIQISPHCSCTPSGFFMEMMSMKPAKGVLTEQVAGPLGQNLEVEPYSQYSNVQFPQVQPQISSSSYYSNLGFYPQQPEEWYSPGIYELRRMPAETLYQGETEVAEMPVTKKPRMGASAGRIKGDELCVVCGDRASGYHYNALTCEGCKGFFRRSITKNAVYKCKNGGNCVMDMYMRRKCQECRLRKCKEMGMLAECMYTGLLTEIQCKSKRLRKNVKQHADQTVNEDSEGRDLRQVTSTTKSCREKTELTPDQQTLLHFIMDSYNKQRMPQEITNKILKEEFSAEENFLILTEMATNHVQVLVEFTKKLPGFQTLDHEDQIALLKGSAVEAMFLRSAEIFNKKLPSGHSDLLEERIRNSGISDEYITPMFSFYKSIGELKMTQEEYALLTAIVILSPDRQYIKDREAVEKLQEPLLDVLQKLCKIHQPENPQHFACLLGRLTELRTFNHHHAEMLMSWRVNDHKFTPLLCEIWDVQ
# Outline: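 Read-out: beta-lactamase FRET fluorescence (LiveBLAzer B/G substrate, 2 h, room temperature) in GeneBLAzer FXR-UAS-bla HEK 293T cells. Compounds were co-dosed with 50 uM chenodeoxycholic acid (final) and incubated 16 h at 37 °C.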
# [15] = qHTS assay to identify small molecule agonists of the farnesoid-X-receptor (FXR) signaling pathway - cell viability counter screen (AID 743218); further: nearly all actives have a fitted effect of over 45% in size
# Outline: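 Luminescence from CellTiter-Glo, read after 30 min at RT, reports viability of GeneBLAzer FXR-UAS-bla HEK 293T cells treated 16 h with compounds in the wells used for the beta-lactamase reporter.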
# [16] = qHTS assay to identify small molecule antagonists of the farnesoid-X-receptor (FXR) signaling pathway - cell viability counter screen (AID 743221; active means well fitted cell-killing curve with a large enough effect in the repeat runs, not every such curve was filed as active; further: nearly all actives have a fitted effect of over 50% in size)
# Outline: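 Quantitative HTS of the Tox21 10K library run in parallel with the beta-lactamase reporter read. HEK 293T cells carrying a UAS-driven bla reporter got compound and 50 uM CDCA (final) for 16 h; ATP-based luminescence followed.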
# [17] = molecular target: Vitamin D3 receptor (Homo sapiens) (UniProt P11473); experiment: qHTS assay to identify small molecule agonists of the vitamin D receptor (VDR) signaling pathway (AID 743222; calls by dose curve)
# Chain of Vitamin D3 receptor (Homo sapiens) (P11473 whole entry, looked up): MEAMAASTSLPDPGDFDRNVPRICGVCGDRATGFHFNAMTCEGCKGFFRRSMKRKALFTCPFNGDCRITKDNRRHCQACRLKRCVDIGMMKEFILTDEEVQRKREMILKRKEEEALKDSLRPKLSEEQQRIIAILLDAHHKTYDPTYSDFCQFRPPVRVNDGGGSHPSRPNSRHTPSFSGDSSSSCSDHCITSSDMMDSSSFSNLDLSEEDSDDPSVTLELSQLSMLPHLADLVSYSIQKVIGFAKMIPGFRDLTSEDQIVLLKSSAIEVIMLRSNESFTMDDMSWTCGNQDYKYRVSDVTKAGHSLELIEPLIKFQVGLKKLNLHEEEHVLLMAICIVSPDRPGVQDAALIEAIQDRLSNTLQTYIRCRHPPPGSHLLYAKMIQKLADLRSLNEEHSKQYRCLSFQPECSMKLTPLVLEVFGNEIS
# Outline: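 Beta-lactamase reporter readout (LiveBLAzer B/G FRET, 2 h RT) in VDR-bla cells after 16 h compound treatment at 37C, 5% CO2; cells pre-incubated 4 h before pin transfer of DMSO solutions.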
# [18] = molecular target: Peroxisome proliferator-activated receptor delta (Homo sapiens) (UniProt Q03181); experiment: qHTS assay to identify small molecule antagonists of the peroxisome proliferator-activated receptor delta (PPARd) signaling pathway (AID 743215; active means well fitted inhibition curve with a large enough effect in the signal ratio in the repeat runs, not every such curve was filed as active; the % refers to the signal ratio;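 further: cells stimulated with agonist L165041 at 300 nM final during compound exposure; series mostly up to about 62 µM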)
# Outline: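 HEK293H GeneBLAzer PPARd UAS-bla reporter cells; cpd + L165041 300 nM final, 17 h 37 C; LiveBLAzer B/G FRET substrate 2 h RT; fluorescence intensity read-out. Antagonist mode.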
# [19] = molecular target: Vitamin D3 receptor (Homo sapiens) (UniProt P11473); experiment: qHTS assay to identify small molecule antagonists of the vitamin D receptor (VDR) signaling pathway (AID 743223; active means well fitted inhibition curve with a large enough effect in the signal ratio in the repeat runs, not every such curve was filed as active; the % refers to the signal ratio)
# Outline: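 Fluorescence from LiveBLAzer B/G FRET substrate, read after 2 h at room temperature, reflects beta-lactamase reporter activity in VDR-bla cells treated 16 h at 37C with compounds and agonist 1alpha,25-dihydroxyvitamin D3 (3 nM final).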
compound,measurement,setting,value
O=C(O)c1cc2ccccc2nc1C(=O)O,Potency,[1],inactive
same,Potency,[2],inactive
same,Potency,[3],inactive
same,Potency,[4],inactive
same,outcome,[5],inactive
same,outcome,[6],inactive
same,Potency,[7],inactive
same,outcome,[8],inactive
same,Potency,[9],inactive
same,outcome,[10],inactive
same,outcome,[11],inactive
same,outcome,[12],inactive
same,outcome,[13],inactive
same,outcome,[14],inactive
same,outcome,[15],inactive
same,outcome,[16],inactive
same,outcome,[17],inactive
CCCCCCCCCCCCCCCCCC#N,Potency,[1],inactive
same,Potency,[2],inactive
same,Potency,[3],inactive
same,Potency,[4],inactive
same,outcome,[5],inactive
same,outcome,[6],inactive
same,Potency,[7],inactive
same,outcome,[8],inactive
same,Potency,[9],inactive
same,outcome,[10],inactive
same,outcome,[11],inactive
same,outcome,[12],inactive
same,outcome,[13],inactive
same,outcome,[15],inactive
same,outcome,[16],inactive
O=S(=O)(O)c1ccc2c(N=Nc3ccc(S(=O)(=O)O)c4ccccc34)c(O)c(S(=O)(=O)O)cc2c1,Potency,[1],18.8 µM (active)
same,Potency,[2],inactive
same,Potency,[3],13.3 µM (active)
same,"viability change, negative = cytotoxic",[3],-5.27% [at 8.47 µM]
same,Potency,[4],inactive
same,"ratio activity, negative = inhibition",[5],-16.6% [at 5.95 µM]
same,"activity change, negative = cytotoxicity",[6],-3.57% [at 5.95 µM]
same,activation,[7],7.21% [at 8.36 µM]
same,"viability change, negative = cytotoxic",[8],-0.964% [at 8.36 µM]
same,"activity change, negative = cytotoxicity",[9],0.481% [at 5.95 µM]
same,activation,[10],-0.859% [at 5.95 µM]
same,"activity change, negative = cytotoxicity",[11],3.44% [at 5.95 µM]
same,"ratio activity, negative = inhibition",[18],7.03% [at 6.26 µM]
same,"activity change, negative = inhibition",[14],-1.36% [at 5.95 µM]
same,"viability change, negative = cytotoxic",[15],1.45% [at 5.95 µM]
same,"activity change, negative = cytotoxicity",[16],-3.15% [at 5.95 µM]
same,activation,[17],-5.96% [at 6.01 µM]
same,"activity change, negative = inhibition",[19],8.98% [at 6.95 µM]
CC(O)COC(C)(C)C (configuration not stated),Potency,[1],inactive
same,Potency,[2],inactive
same,Potency,[3],inactive
same,Potency,[4],inactive
same,outcome,[5],inactive
same,outcome,[6],inactive
same,Potency,[7],inactive
same,outcome,[8],inactive
same,Potency,[9],inactive
same,outcome,[10],inactive
same,outcome,[11],inactive
same,outcome,[13],inactive
same,outcome,[18],inactive
same,outcome,[15],inactive
same,outcome,[16],inactive
same,outcome,[17],inactive
same,outcome,[19],inactive
CC(C)=CCC/C(C)=C/COC=O,Potency,[1],inactive
same,Potency,[2],inactive
same,Potency,[3],inactive
same,Potency,[4],inactive
same,outcome,[5],inactive
same,outcome,[6],inactive
same,Potency,[7],inactive
same,outcome,[8],inactive
same,Potency,[9],inactive
same,outcome,[10],inactive
same,outcome,[11],inactive
same,outcome,[12],inactive
same,outcome,[13],inactive
same,outcome,[18],inactive
same,outcome,[15],inactive
same,outcome,[16],inactive
Cc1cc(C)c(C(=O)O)c(C)c1,Potency,[1],inactive
same,Potency,[2],inactive
same,Potency,[3],inactive
same,Potency,[4],inactive
same,outcome,[5],inactive
same,outcome,[6],inactive
same,Potency,[7],inactive
same,outcome,[8],inactive
same,Potency,[9],inactive
same,outcome,[10],inactive
same,outcome,[11],inactive
same,outcome,[13],inactive
same,outcome,[15],inactive
same,outcome,[16],inactive
O=C(CCCCC(=O)Nc1c(I)cc(I)c(C(=O)O)c1I)Nc1c(I)cc(I)c(C(=O)O)c1I,Potency,[1],inactive
same,Potency,[2],inactive
same,Potency,[3],inactive
same,Potency,[4],inactive
same,outcome,[5],inactive
same,outcome,[6],inactive
same,Potency,[7],inactive
same,outcome,[8],inactive
same,Potency,[9],inactive
same,outcome,[10],inactive
same,outcome,[11],inactive
same,outcome,[12],inactive
same,outcome,[13],inactive
same,outcome,[18],inactive
same,outcome,[15],inactive
same,outcome,[16],inactive
same,outcome,[17],inactive
CCCCC1CCC(O)CC1 (configuration not stated),Potency,[1],inactive
same,Potency,[2],inactive
same,Potency,[3],inactive
same,Potency,[4],inactive
same,outcome,[5],inactive
same,outcome,[6],inactive
same,Potency,[7],inactive
same,outcome,[8],inactive
same,Potency,[9],inactive
same,outcome,[10],inactive
same,outcome,[11],inactive
same,outcome,[12],inactive
same,outcome,[13],inactive
same,outcome,[14],inactive
same,outcome,[16],inactive
same,outcome,[17],inactive
same,outcome,[19],inactive
O=C1CCC(=O)N1Cl,Potency,[1],inactive
same,Potency,[2],inactive
same,Potency,[3],inactive
same,Potency,[4],inactive
same,outcome,[5],inactive
same,outcome,[6],inactive
same,Potency,[7],inactive
same,outcome,[8],inactive
same,Potency,[9],inactive
same,outcome,[10],inactive
same,outcome,[11],inactive
same,outcome,[13],inactive
same,outcome,[18],inactive
same,outcome,[15],inactive
same,outcome,[16],inactive
same,outcome,[17],inactive
